From PubChem BioAssay (NCATS) come the findings set out here.

Inconclusive results are not listed. Values without a mark were called inactive. Calls of active or inactive are those of the source. The call rests on the fitted dose curve; in most records, active means well fitted curve in the direction sought with a large enough effect; inconclusive means small, poorly fitted or top-dose-only effect, or another doubt; inactive means no such curve, though single readings can be large; an effect the other way counts as inactive or inconclusive.

Experiment [1] relates to CRL-7250. The experiment in a line: Cytotoxic Profiling of Annotated Libraries Using Quantitative High-Throughput Screening (AID 1296008). Further: nearly all actives have a fitted effect of over 60% in size. On max response: on the % scale 0 is the no-effect control and ±100 the full control effect. The note with it: Five cell lines viability, CellTiter-Glo ATP luminescence, 48-72 h; max response: hits give low values. Summed up: (§1)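 Compounds were pin-transferred onto cells and incubated 48 or 72 hr at 37 degree Celsius, 95% humidity. CellTiter-Glo was added, plates sat 10 min at room temperature, then ATP-coupled luminescence was imaged as the viability read-out.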
A general note: Cellular ATP, detected with luciferase, serves as a proxy for viable cell number.

Experiment [2] has as its system HEK293. The experiment is described as above. The note with it: Five cell lines viability, CellTiter-Glo ATP luminescence, 48-72 h; max response: hits give low values. Summed up: as §1
The test system of experiment [3] is HaCat. Described as above. Conditions: Five cell lines viability, CellTiter-Glo ATP luminescence, 48-72 h; max response: hits give low values. Summed up:
as §1

In experiment [4] the test system is NIH3T3. The description is as above. Conditions: Five cell lines viability, CellTiter-Glo ATP luminescence, 48-72 h; max response: hits give low values. Summed up:
as §1

In experiment [5] the test system is CRL-7250. Kind of experiment: qHTS assay to identify novel small-molecules to repurpose for Merkel cell carcinoma treatment (AID 1296009). Further: nearly all actives have a fitted effect of over 60% in size. Conditions: MCC and control cell lines, CellTiter-Glo viability, 72 h; at 44.8 µM (top of the series) unless noted. Summed up: (§2)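 Cells exposed to NPC (8-point) and MIPE (11-point) compound dilutions for 72 hr at 37 degree celsius; viability read by CellTiter-Glo luminescence, normalized to no-cell and DMSO in-plate controls.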

Experiment [6] concerns HACAT. The experiment is described as above. The note with it: MCC and control cell lines, CellTiter-Glo viability, 72 h; at 44.8 µM (top of the series) unless noted. Summed up:
as §2

Experiment [7] relates to C33A. Kind of experiment: Primary qHTS to identify gynecologic anti-cancer compounds using libraries of approved drugs and bioactive compounds (AID 1345084). Further: nearly all actives have a fitted effect of over 55% in size. On activity change, negative = cytotoxicity: on the % scale 0 is the no-effect control and ±100 the full control effect. The note with it: Gynecologic cancer cell panel viability, ATPlite luminescence, 48 h; series mostly up to 57.5 µM. Summed up:
(§3)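 In this quantitative HTS, cell killing is estimated from loss of ATP-dependent luciferase light. Cells see five compound concentrations over a 48 h exposure.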
On the technique in general: qHTS replaces the single test concentration by a dilution series.

For experiment [8], the system named is CASKI. The experiment is described as above. Conditions: Gynecologic cancer cell panel viability, ATPlite luminescence, 48 h; series mostly up to 57.5 µM. Put shortly: as §3
The subject of experiment [9] is Es-2. The description is as above. The note with it: Gynecologic cancer cell panel viability, ATPlite luminescence, 48 h; series mostly up to 57.5 µM. Put shortly:
as §3

Experiment [10] concerns HeLa. The description is as above. The note with it: Gynecologic cancer cell panel viability, ATPlite luminescence, 48 h; series mostly up to 57.5 µM. Summed up: as §3
For experiment [11], the system named is KB-3-1. The experiment in a line: Cytotoxic Profiling of Annotated Libraries Using Quantitative High-Throughput Screening (AID 1296008). Further: nearly all actives have a fitted effect of over 60% in size. On max response: on the % scale 0 is the no-effect control and ±100 the full control effect. The note with it: Five cell lines viability, CellTiter-Glo ATP luminescence, 48-72 h; max response: hits give low values. Put shortly: as §1
Experiment [12] concerns CAOV3. Kind of experiment: Primary qHTS to identify gynecologic anti-cancer compounds using libraries of approved drugs and bioactive compounds (AID 1345084). Further: nearly all actives have a fitted effect of over 55% in size. On activity change, negative = cytotoxicity: on the % scale 0 is the no-effect control and ±100 the full control effect. Conditions: Gynecologic cancer cell panel viability, ATPlite luminescence, 48 h; series mostly up to 57.5 µM. Summed up: as §3
Experiment [13] deals with NIH3T3. Kind of experiment: qHTS assay to identify novel small-molecules to repurpose for Merkel cell carcinoma treatment (AID 1296009). Further: nearly all actives have a fitted effect of over 60% in size. Conditions: MCC and control cell lines, CellTiter-Glo viability, 72 h; at 44.8 µM (top of the series) unless noted. Put shortly:
as §2

The subject of experiment [14] is MCC-13. The description is as above. Conditions: MCC and control cell lines, CellTiter-Glo viability, 72 h. Put shortly:
as §2

Experiment [15] deals with MCC-26. The description is as above. Conditions: MCC and control cell lines, CellTiter-Glo viability, 72 h. Put shortly:
as §2

In experiment [16] the test system is MKL-1. Described as above. The note with it: MCC and control cell lines, CellTiter-Glo viability, 72 h. Put shortly:
as §2

Experiment [17] concerns MKL-2. Described as above. Conditions: MCC and control cell lines, CellTiter-Glo viability, 72 h. Summed up: as §2
The subject of experiment [18] is UISO. Described as above. Conditions: MCC and control cell lines, CellTiter-Glo viability, 72 h. Put shortly:
as §2

The subject of experiment [19] is WaGa. Described as above. Conditions: MCC and control cell lines, CellTiter-Glo viability, 72 h. Put shortly:
as §2
Potency means the concentration at half of the fitted maximal effect.

Consider `Cc1cccc(NC(=O)N[C@@H]2N=C(c3ccccc3)c3ccccc3N(C)C2=O)c1`, for which the compound was called inactive in [1], in experiment [3], in experiment [4], in experiment [5] and in experiment [6]. In experiment [2], the max response is -5.08%. In addition, the Potency entry in [7], in [8], in experiment [9] and in experiment [10] was “inactive” each time.
Turning to `CC12CCC3C(CCC4(O)CC(O)CCC34C=O)C1(O)CCC2C1=CC(=O)OC1` (stereo not given), the Potency in experiment [1] was 326 nM (active); in experiment [2] it was 1030 nM (active); in [3], 1640 nM (active); in experiment [11], 1160 nM (active); in experiment [7], 1000 nM (active); in experiment [12], 2000 nM (active). Besides, the Potency in [8] was 7080 nM (active); in experiment [9], 1120 nM (active); in [10] it was 1780 nM (active). For the same compound, the outcome in experiment [4] was inactive.
On to `CO[C@H]1[C@H](O)[C@H](O[C@H]2CC[C@]3(C)C4CC[C@]5(C)[C@H](C6=CC(=O)OC6)CC[C@]5(O)C4CC[C@@H]3C2)O[C@@H](C)[C@@H]1O` (stereo not given in full), for which the Potency in [1] is 25.2 nM (active); in [2] it was 22.4 nM (active); in [3], 2240 nM (active); in experiment [11], 89.3 nM (active); in experiment [7], 89.1 nM (active); in experiment [12], 126 nM (active). Further, the values for the Potency in experiment [8], in experiment [9] and in [10] were 224 nM (active), 79.4 nM (active) and 89.1 nM (active), respectively. The compound was called inactive in experiment [4].
For the compound `Clc1ccc(N2C[C@H]3CC[C@@H](C2)N3)nn1`, the max response in experiment [1] was -3.23%; in experiment [2], 2.01%; in experiment [3], -0.574%; in experiment [11], 2.38%. In addition, the outcome in experiment [4] was inactive. Also, the Potency entry in experiment [7], in [12], in experiment [8], in [9] and in experiment [10] was “inactive” throughout.
For the compound `C=CC(C)(O)CC/C=C(\C)C(=O)O[C@H]1[C@H](O)[C@@H](CO)O[C@@H](OC(=O)[C@]23CCC(C)(C)CC2C2=CCC4[C@@]5(C)CC[C@H](O[C@@H]6O[C@H](CO[C@@H]7OC[C@H](O)[C@H](O)[C@H]7O[C@@H]7OC[C@@H](O)[C@H](O)[C@H]7O)[C@@H](O)[C@H](O)[C@H]6O)C(C)(C)C5CC[C@@]4(C)[C@]2(C)CC3)[C@@H]1OC1OC(C)C(O[C@@H]2OC[C@@H](O)[C@H](O[C@@H]3OC[C@@H](O)[C@H](O)[C@H]3O)[C@H]2O)C(O)C1O` (stereo not given in full), the figures for the max response in experiment [1] and in experiment [2] were -5.86% and 0.313%, respectively. For the same compound, the call in experiment [3] and in experiment [4] was inactive. Further, the outcome in experiment [6] and in [13] was “inactive [at 9.27 µM]” throughout. The activity change, negative = cytotoxicity in experiment [7] was 2.58% [at 6.55 µM]; in [8] it was -11.5% [at 6.55 µM]; in [9] it was 0.692% [at 6.55 µM]; in experiment [10] it was 7.46% [at 6.55 µM].
Take `C[CH2][Hg][S]c1ccccc1C(=O)O`: the Potency is 16800 nM (active) in experiment [1]; 7310 nM (active) in [11]; 15000 nM (active) in experiment [14]; 15000 nM (active) in experiment [15]; 2990 nM (active) in experiment [16]; 944 nM (active) in experiment [17]. The Potency in experiment [18] is 2990 nM (active); in experiment [19], 2660 nM (active).
For `OC1(c2ccc(Cl)cc2)c2ccccc2C2=NCCN21` (stereo not given), the compound was classed as inactive in experiment [1], in experiment [4], in experiment [5] and in experiment [13]. Moreover, the max response in experiment [2] was -19.8%; in experiment [3], 0.153%. The Potency entry in experiment [7], in experiment [8], in [9] and in experiment [10] was “inactive” in each case.
In the case of `CN1c2ccccc2C(NCCCCCCC(=O)O)c2ccc(Cl)cc2S1(=O)=O` (stereo not given), the max response in [11] is -15.2%.
Consider `CC(=O)OC1CC(O)C(C)(C)C2CC(OC(C)=O)C3(C)C(CCC4(C)C(c5ccoc5)C(=O)C5OC543)C12C` (stereo not given), for which the max response in experiment [1] is -0.447%; in experiment [2], -14.4%; in experiment [3] it was -11.6%; in experiment [11], 4.61%. Moreover, the compound was classed as inactive in experiment [4]. The Potency entry in experiment [7], in [12], in [8], in experiment [9] and in [10] was “inactive” in each case.
With `CC[C@H]1CN2CC[C@H]1C[C@H]2[C@H](O)c1ccnc2ccc(OC)cc12`, the compound was classed as inactive in experiment [1], in experiment [3], in experiment [4], in experiment [5], in experiment [6] and in experiment [13]. Moreover, the max response in experiment [2] is -14.1%. Further, the Potency entry in [7], in experiment [8], in experiment [9] and in experiment [10] was “inactive” throughout.
Regarding `CN1[C@@H]2CC[C@H]1CC(OC(=O)C1C=Nc3ccccc31)C2` (stereo not given in full), the max response in experiment [1] was 0.829%; in experiment [2], -5.26%; in experiment [3] it was 2.07%; in experiment [11], 7.85%. In addition, in experiment [4], the compound was called inactive. Also, the Potency result in experiment [7], in experiment [12], in [8], in experiment [9] and in experiment [10] was “inactive” each time.
Take `COC1=CC(=O)O[C@@H](/C=C/c2ccccc2)C1`: the max response in experiment [1] is -9.99%; in [2], -8.8%. The call in experiment [3], in experiment [4], in [6] and in experiment [13] was inactive. The Potency result in experiment [7], in experiment [8], in [9] and in experiment [10] was “inactive” each time.
On to `COC(=O)N1CCN(C(=O)Cc2ccc(Cl)c(Cl)c2)[C@@H](CN2CCCC2)C1`, for which the max response was -2.38% in experiment [1], -9.31% in experiment [2], -8.83% in experiment [3] and -3.66% in experiment [11]. In addition, the compound was called inactive in experiment [4]. The Potency entry in [7], in experiment [12], in [8], in experiment [9] and in [10] was “inactive” in each case.
